Shown is part of a subset that was picked to be rich in hits.
Cycloheximide cs – counter-screen hit for Shiga toxin inhibitors, cycloheximide. cell reporter, cycloheximide protein synthesis inhibition counterscreen. AID 2314. max response, %. 300,000 tested, 12% active; in the data active means max response mostly above about 13%, no sharp cut-off; inactive means mostly below about 14%; further: read at 38.3 µM for the half of the compounds with a filed dose; 0% is about no effect
Giardia FBPA inh – blocks Giardia fructose-bisphosphate aldolase activity; A8B2U2; purified Giardia FBPA; Potency, µM (series often up to 59.6 µM), without a hit: at the top dose activity, negative = inhibition, hits mostly inhibitors; 290,000 tested, 0.71% active; AID 2451; further: potency means the concentration at half of the fitted maximal effect; on the % scale 0 is the no-effect control and ±100 the full control effect; nearly all actives have a fitted effect of over 55% in size
Target sequence (A8B2U2 whole entry, looked up): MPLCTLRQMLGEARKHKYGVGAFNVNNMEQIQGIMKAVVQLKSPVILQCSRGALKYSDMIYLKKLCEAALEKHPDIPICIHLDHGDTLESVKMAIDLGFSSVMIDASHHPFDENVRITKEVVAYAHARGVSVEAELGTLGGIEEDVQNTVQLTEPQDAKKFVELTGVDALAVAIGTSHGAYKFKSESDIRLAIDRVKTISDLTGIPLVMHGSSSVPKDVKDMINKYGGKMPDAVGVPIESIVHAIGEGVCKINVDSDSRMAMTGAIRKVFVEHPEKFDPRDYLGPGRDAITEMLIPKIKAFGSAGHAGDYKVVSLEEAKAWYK
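40 nM FBPA preincubated 10 min at RT with compound (up to 57.5 uM final), then substrate plus GAPDH/TPI/NAD/arsenate coupling and diaphorase/resazurin added. Fluorescence read after 20 min at RT, 525/598 nm.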
LmPK inhibitor – LmPK (Leishmania mexicana) enzyme inhibition. Q27686. purified LmPK, Kinase-Glo ATP luminescence, 1 h. Potency, µM (top dose mostly 57.5 µM), inactives show top-dose activity change, negative = inhibition, usual class: inhibitors. 290,000 tested, 0.37% active. AID 1721; further: potency means the concentration at half of the fitted maximal effect; on the % scale 0 is the no-effect control and ±100 the full control effect
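Pyruvate kinase activity monitored as ATP production (luciferase luminescence). Conditions: 0.1 nM enzyme, 0.5 mM PEP, 0.1 mM ADP, 1 h, RT; normalized against uninhibited and no-enzyme wells.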
Tb PYK inh – blocks Trypanosoma brucei pyruvate kinase; Q57TT1; TbPYK enzyme, Kinase-Glo Plus ATP luminescence, 45 min; Potency, µM (top dose mostly 76.8 µM), for the others: at the top dose activity, negative = inhibition, most hits filed as inhibitors; 410,000 tested, 0.12% active; AID 624173; further: potency means the concentration at half of the fitted maximal effect; on the % scale 0 is the no-effect control and ±100 the full control effect; nearly all actives have a fitted effect of over 50% in size
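T. brucei PYK with substrate was exposed to pin-transferred compounds across a concentration series, then started with 130 uM ADP (final). After 45 min at room temperature, Kinase-Glo Plus luminescence was read, normalized and curve-fitted.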
Shiga inhibitor – blocks Shiga toxin action in Vero cells; Vero cells, Shiga toxin protein synthesis inhibition reporter; inhibition, % at 38.7 µM; 290,000 tested, 9.2% active; AID 2315; in the data active means inhibition mostly above about 28%, no sharp cut-off; inactive means mostly below about 43%; further: 0% is about no effect
RE007 growth inh – less growth of the S. pombe RE007 Vpr strain | S. pombe RE007 Vpr strain, BacTiter-Glo ATP luminescence, 24 h | Potency, µM (series often up to 92.2 µM), without a hit: at the top dose activity change, negative = less growth, most hits filed as inhibitors | 360,000 tested, 0.21% active | AID 651644; active means well fitted falling curve with a large enough effect; inconclusive means small, poorly fitted or top-dose-only effect; inactive means no such curve, though single readings can be large or run the other way; further: potency means the concentration at half of the fitted maximal effect; on the % scale 0 is the no-effect control and ±100 the full control effect; nearly all actives have a fitted effect of over 50% in size
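Fission yeast RE007 carrying one integrated HIV-1 vpr copy, seeded at OD 0.01 in PMG+AL medium with 23 nL pinned compound. Grown 24 h at 30 degrees; viability read by BacTiter-Glo luminescence after 5 min.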
Starred values were filed as active, the others as inactive; ? = inconclusive; nt = not tested or not shown; + = active, no number; [ ] = another dose, or the depositor's remark. Unless noted, the call rests on the fitted dose curve; in most records, active means well fitted curve in the direction sought with a large enough effect; inconclusive means small, poorly fitted or top-dose-only effect, or another doubt; inactive means no such curve, though single readings can be large; an effect the other way counts as inactive or inconclusive.

SMILES	Cycloheximide cs	Giardia FBPA inh	LmPK inhibitor	Tb PYK inh	Shiga inhibitor	RE007 growth inh
Cn1c(O)c(N=NC(=O)c2ccccc2O)c2ccccc21	37*	-24%	-22%	?	62*	-30%
CCOc1ncccc1C(=O)OCc1nnc(-c2ccccc2)o1	12	2%	0%	4%	21	-22%
O=C(O)c1cccnc1Cl	-3	11%	2%	-8%	16	12%
Cc1cc(C)nc(/N=C(\N)Nc2ccccc2-c2ccccc2)n1	-2	?	3%	2%	-15	-9%
COc1cccc(NC(=O)C2CCN(S(=O)(=O)c3cccc4nonc34)CC2)c1	nt	nt	nt	2%	nt	nt
CCc1ccc(NC(=O)c2cc(-c3ccc(OC)cc3)on2)cc1	64*	5%	0%	-3%	41*	7%
Cc1ccccc1NCCC(=O)Nc1ccc(F)cc1	16*	0%	-1%	3%	38	-10%
COc1ccc(NCc2n[nH]c(=O)c3ccccc23)cc1	15*	?	-3%	-17%	19	-10%
CCn1cc(C(=O)OCC(=O)c2ccccc2)c(=O)c2ccc(C)nc21	-2	2%	-2%	4%	-13	4%
O=C(CCCc1ccccc1)N1CCN(C2CCCCC2)CC1	29*	12%	-4%	-2%	nt	5%
CC(=O)Nc1ccccc1C(=O)C(=O)Nc1ccc(F)c(Cl)c1	20*	-7%	0%	4%	45	-8%
CC(=O)N(c1nnc(-c2cccc(C)c2)s1)C1CCCC1	40*	7%	-1%	4%	nt	11%
CCOC(=O)c1c(C)oc2c1cc(O)c1ccccc12	35*	-22%	0%	5%	108*	8%
Cc1ccc2c(=O)cc(C(=O)Nc3nc4ccc(Cl)cc4s3)oc2c1C	nt	nt	nt	3%	nt	nt
Cc1ccc(Cl)cc1NC(=O)CCCN1C(=O)CCn2nc(-c3cn(C)c4ccccc34)cc21	nt	nt	nt	2%	nt	nt
CCCc1nc2oc3ccccc3c(=O)c2c(=O)n1-c1ccc(C)cc1	36*	-4%	2%	2%	66*	5%
COc1cc(-c2nnc(CSc3nnc(Nc4ccc(Oc5ccccc5)cc4)s3)o2)cc(OC)c1OC	15*	2%	-5%	-16%	26	-12%
Cc1ccc(COC(=O)c2nn(-c3ccccc3)nc2N)cc1	18*	-2%	2%	8%	21	-6%
O=C(N/N=C/c1c(O)n(-c2ccccc2Cl)c(=O)c2ccccc12)c1cccnc1	-3	12%	4%	5%	-17	8%
O=C(N/N=C/c1c[nH]c2ccccc12)c1ccc(O)c(O)c1	24*	-29%	-4%	-10%	64*	-2%
CN(CC(=O)Nc1ccc(F)cc1)CC(=O)N1CCCC1	nt	nt	nt	-1%	nt	17%
O=C(C1CCN(S(=O)(=O)c2cccnc2)CC1)N1CCN(c2ccccc2Cl)CC1	26*	5%	-2%	4%	29	-3%
CCC(=O)Nc1cccc(NC(=O)c2cc3ccccc3o2)c1	45*	-10%	?	1%	100*	36%
Cc1cccn2c(=O)c3cc(C(=O)N4CCCC(C)C4)sc3nc12 (configuration not stated)	19	-1%	0%	-2%	25	-9%
CN(CC1CCCN(CCc2ccccc2F)C1)C(=O)c1ccoc1 (configuration not stated)	7	9%	6%	2%	10	8%
SMILES	Cycloheximide cs	Giardia FBPA inh	LmPK inhibitor	Tb PYK inh	Shiga inhibitor	RE007 growth inh
O=C(/C=C/c1ccco1)N1CCC(Cc2ccccc2)CC1	26*	-3%	0%	-18%	84*	12%
Cc1ccc(CNC(=O)c2ccc3c(c2)CCN3S(=O)(=O)c2ccc(Br)cc2)cc1	nt	nt	nt	-3%	nt	nt
CCOc1ccc(-c2nnc(-c3ccccc3)n2-c2ccccc2)cc1	42*	1%	3%	10%	65	1%
CSCC(C)N1CCC(n2nccc2NC(=O)c2ccc3c(c2)OCO3)CC1 (configuration not stated)	-2	nt	6%	1%	-11	7%
COCC(=O)N(Cc1cc2ccc(C)cc2[nH]c1=O)c1cccc(C)c1	1	11%	3%	0%	-6	4%
Fc1ccc(-n2nnc(-c3ccccc3)n2)cc1	-3	13%	-2%	2%	-7	-2%
O=C(Nc1ccccc1Cl)c1cc(C2CCCCN2C(=O)c2cccs2)on1 (configuration not stated)	nt	nt	nt	2%	nt	7%
COc1ccc(CCNC(=O)CSc2nc3[nH]ncc3c(=O)[nH]2)cc1OC	-6	2%	17%	2%	19	35%
COC(=O)c1cc(S(=O)(=O)NCCN2CCN(c3ccccc3F)CC2)c[nH]1	5	-1%	4%	6%	19	7%
O=C(OCCOc1ccccc1Cl)c1ccc(-n2cnnn2)cc1	36*	0%	4%	-6%	75	1%
CCOC(=O)c1c(NC(=O)c2noc3c2CC(C(C)(C)C)CC3)sc2c1CCCC2 (configuration not stated)	nt	nt	nt	-6%	nt	nt
Clc1ccc(CN2CCN(/N=C/c3ccco3)CC2)cc1	19*	3%	-3%	5%	17	-22%
CC(=O)Nc1cccc(NC(=O)COc2ccccc2C)c1	20*	-8%	-2%	8%	33*	4%
Cc1ccc2c(c1)N(C(=O)C1CCN(S(=O)(=O)c3c(C)noc3/C=C/c3ccccc3F)CC1)CCO2	nt	nt	nt	-1%	nt	nt
O=C(NC(=S)NCCc1ccccc1)C1CCCCC1	34*	0%	1%	-5%	55*	nt
O=c1ccc(/C=C/c2ccccc2)nn1Cc1ccccc1Cl	-6	-2%	5%	-2%	-11	0%
Cc1cc(NC(=O)N(C)CCc2c(C)nn(C)c2C)ccc1Br	nt	nt	nt	1%	nt	nt
CCN1CCN(Cc2ccc(NC(=O)Nc3ccccc3)cc2)CC1	46*	2%	-5%	-7%	+	-4%
CCOCc1[nH]c(=S)[nH]c(=O)c1Cc1ccc(OC(C)C)cc1	5	-4%	8%	0%	11	14%
CCNC(=S)Nc1ccc2c(c1)c(=O)n(C)n2-c1ccc(C(C)(C)C)cc1	nt	nt	nt	-4%	nt	32%
O=C1C([N+](=O)[O-])=C(O)c2cccc3cccc1c23	11*	25µM*	-13%	nt	8	nt
CCC1S/C(=N/N=C/c2ccco2)N(Cc2ccccc2C)C1=O (configuration not stated)	9	0%	-2%	-1%	38*	18%
O=C(Nc1nccs1)C(Br)C(Br)c1ccccc1 (configuration not stated)	34*	-4%	-9%	-27%	69*	-26%
CCn1cnc2cc(NC(=O)c3ccc(C)cc3)ccc21	44*	?	-9%	-2%	49*	-12%
CN1OC[C@@H]2CN(Cc3cc(Cl)cc(Cl)c3)[C@H](c3cccc(-c4ccc(C#N)cc4)c3)C[C@@H]21	nt	nt	nt	-5%	nt	13%
CCC(=O)N1CCC(c2ccc(OC)cc2)=N1	36*	2%	-5%	-1%	38*	-10%
Cc1c(N(C)C)nc2ccccc2c1N	-5	-2%	-8%	9%	-11	-2%

Bioassay records (PubChem)
